# Experimental data as given in PubChem BioAssay (Tox21).
# Results filed as inconclusive are left out. Unmarked numbers belong to inactive results. Active and inactive are the calls of the source. Calls follow the shape of the dose curve; as a rule, active = well fitted cell-killing curve with a large enough effect in the repeat runs; inconclusive = weak or mixed curves, or effect the other way; inactive = flat fitted curve, though single readings scatter.
# Assay: Nuclear factor erythroid 2-related factor 2/antioxidant responsive element (Nrf2/ARE) small molecule agonists: qHTS cell viability counter screen in human keratinocytes (AID 1919968); also: nearly all actives have a fitted effect of over 55% in size
# Settings: KeratinoSens HaCaT ARE cells viability, CellTiter-Fluor, 24 h; series mostly up to 92.4 µM; activity change, negative = cytotoxicity: at the top concentration
# Description: U.S. Tox21 Program National Center for Advancing Translational Sciences [NCATS] Division of Preclinical Innovation [DPI] U.S. Environmental Protection Agency [EPA] National Institutes of Environmental Health Sciences [NIEHS] National Toxicology Program [NTP] U.S. Food and Drug Administration [FDA] Tox21 Assay Overview: Oxidative stress has been implicated in the pathogenesis of a variety of diseases ranging from cancer to neurodegeneration. The antioxidant response element (ARE) signaling pathway plays an important role in the amelioration of oxidative stress. The KeratinoSens (Givaudan, Switzerland) is an in vitro test method which quantifies luciferase induction as a measure of activation of Keap1-Nrf2-antioxidationt/electrophile response element (ARE) dependant pathway in HaCaT human keratinocytes stably transfected with a selectable plasmid. The KeratinoSens assay is a cell-based assay with a reporter cell line to detect potential skin sensitizers by their ability to induce the Nrf2/ARE-response. The activation of the report gene under culture conditions can be detected by ONE-Glo Luciferase Assay System (Promega, Madison, WI). This cell line has been used to screen the Tox21 10K compound library to identify agonists that induce oxidative stress. The cytotoxicity of the Tox21 compound library against the KS-ARE cell line was tested in parallel by measuring the cell viability using CellTiter- Fluor assay system (Promega, Madison, WI) in the same wells.
# Tox21 Assay Protocol Summary: HaCaT derived cell line KeratinoSens were dispensed at 1,500 cells/5uL/well in 1536-well white wall/solid bottom plates using a Multidrop Combi (ThermoFisher Scientific, Waltham, MA) dispenser. After the assay plates were incubated at 37 C/5% CO2 for 5 h, 23 nL of compounds dissolved in DMSO, positive controls or DMSO only was transferred to the assay plate by a pintool workstation (Kalypsys, San Diego, CA). The plates were incubated at 37 C/5% CO2 for 23 h, followed by addition of 1uL/well of CellTiter-Fluor reagent into the assay plates using a Flying Reagent Dispenser (Aurora Discovery, San Diego, CA) for cell viability readout that measures cytotoxicity. After 1 h incubation at 37 C/5% CO2 the fluorescence intensity was measured using a ViewLux (PerkinElmer, Shelton, CT) plate reader.
# % is scaled to controls: 0 for no effect and ±100 for the full control effect; potency is read from the fitted curve at half-maximal effect.
SMILES,Potency,"activity change, negative = cytotoxicity"
Oc1c(Br)cc(Br)c2cccnc12,2.66 µM (active),–
Nc1ccc(Oc2cccc(Oc3ccc(N)cc3)c2)cc1,–,-1.87%
NS(=O)(=O)c1cc2c(cc1C(F)(F)F)NCNS2(=O)=O,–,0.721% [at 42.5 µM]
NC(=O)NC(=O)Cc1ccccc1,–,0.965% [at 42.5 µM]
CCOC(=O)CC1(C)OCC(C)O1 (stereo not given),–,4.15%
CCCCCCCCCCCCN1CCOCC1,–,0.589%
CCCCc1nc(Cl)c(CO)n1Cc1ccc(-c2ccccc2-c2nn[nH]n2)cc1,–,-18.9% [at 42.5 µM]
O=C(O)Cc1csc(-c2ccc(Cl)cc2)n1,–,1.71% [at 42.5 µM]
O=C(c1ccccc1)c1ccc(Cl)cc1,–,-0.529%
O=C(NCC1CN(c2ccc(N3CCOCC3=O)cc2)C(=O)O1)c1ccc(Cl)s1 (stereo not given),–,2.05% [at 42.5 µM]
Cc1nnc(C(=O)NC(C)(C)c2nc(C(=O)NCc3ccc(F)cc3)c(O)c(=O)n2C)o1,–,-2.29% [at 42.5 µM]
O=C(O)C(O)[C@H](O)[C@@H](O)[C@H](O)[C@H](O)CO (stereo not given in full),–,-5.21%
S=C1NC=NC2N=CNC12 (stereo not given),–,-0.995%
O=C1CCCCCCCCCCC(=O)OCCO1,–,5.53%
O=C(O)COCC(=O)O,–,0.69%
CC(=O)c1ccc(C(C)=O)cc1,–,0.768%
Cc1c(NC(C)C)c(=O)n(-c2ccccc2)n1C,–,-1.1% [at 42.5 µM]
C[N+]1(CC2COC(c3ccccc3)(c3ccccc3)O2)CCCCC1 (stereo not given),–,-0.244% [at 19 µM]
CCCOc1ccccc1-c1nc2n[nH]nc2c(=O)[nH]1,–,5.75% [at 42.5 µM]
OCCNCc1ccccc1,–,2.05%

SMILES,Potency,"activity change, negative = cytotoxicity"
Cc1cc(Br)ccc1NC(=O)CCl,30.6 µM (active),–
O=C(O)c1snc(Cl)c1Cl,–,4.06%
CCN(CCO)CCCC(C)Nc1ccnc2cc(Cl)ccc12 (stereo not given),–,-14.6% [at 8.39 µM]
COc1cc(CNC(=O)CCCC/C=C/C(C)C)ccc1O,–,10.9%
O=C1c2ccccc2C(=O)N1CO,–,-2.09%
OCCSc1ccccc1,–,-12.7%
COC(=O)c1ccc(OC)cc1,–,8.94%
COc1ccc(N)c([N+](=O)[O-])c1,–,-12.8%
CCCC(C(=O)OCCN(CC)CC)(c1ccccc1)c1ccccc1,–,-20.7% [at 42.5 µM]
NC(=O)N1c2ccccc2CC(=O)c2ccccc21,–,3.6% [at 42.5 µM]
CC(CCc1ccccc1)NCC(O)c1ccc(O)c(C(N)=O)c1 (stereo not given),–,1.23%
Cc1c(Cn2ccnc2)c2ccccc2n1CCC(=O)O,–,1.4% [at 42.5 µM]
Nc1nc(-c2ccc([N+](=O)[O-])cc2)cs1,–,-7.37%
CC(C)Oc1ccccc1O,–,-0.888%
O=C1CCCC(=O)C1,–,1.22%
[Cu+],–,6.03%
CCCCCCCC(=O)Oc1c(Br)cc(C#N)cc1Br,–,-10.5%
CC(C)(C)C1=CC(=O)C(C(C)(C)C)=CC1=O,–,5.25% [at 42.5 µM]
Cn1c(N)c(N=O)c(=O)n(C)c1=O,–,0.461%
CCCC(=O)OC(=O)CCC,–,1.83%
